# Screening data from PubChem BioAssay.
# Beta cell apopt = beta cell apoptosis inhibition; actives 0.8% (n = 300,000); INS-1E cytokine-induced death, ATP luminescence, 48 h; percent of positive-control rescue, neutral wells zero; protection from apoptosis, % (test concentration not listed);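 active = Every replicate reaches about 75%, or at least half do and their mean reaches it too, limit read from the data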;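 also: 0% = cytokine-treated negative control wells and 100% = positive control rescue; higher means more ATP so stronger rescue from cytokine killing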
# CSC inhib = cancer stem cell inhibition; cancer stem cell-like cells viability, luminescence; inhibition, % at 7.5 µM; actives 1.1% (n = 300,000); AID 2717; in the data active = inhibition above about 75%; tested in HMLE shEcad cells
# PAX8 inh HTS = inhibitors of PAX8 transcriptional activity in RMG-I cells; actives 1.2% (n = 360,000); inhibition, % at 12.6 µM; RMG-I TPO-luciferase reporter, SteadyGlo, 24 h;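 active = mean replicate inhibition at least 60% with every replicate also reaching 60%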;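 also: luciferase light reporting Pax8 driven TPO promoter activity; plate controls were median of neutral control wells for no effect and mitoxantrone controls for full effect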
# Gli-Sufu antag = antagonists of Gli-Sufu signaling; actives 0.74% (n = 340,000); Sufu-KO-LIGHT fibroblasts, Gli luciferase reporter luminescence; AID 588413; inhibition, % at 5 µM;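 active = inhibition above about 55%, limit read from the data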;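 also: 0% = DMSO-treated cells and 100% = wells with medium but no cells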
# Shn3 inh set2 = reduces Shn3 3'UTR luciferase signal in osteoblasts | inhibition, % at 12.5 µM | AID 588674 | actives 0.52% (n = 360,000) | Clone20 osteoblast Shn3 3'UTR firefly luciferase, 24 h;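 active = mean inhibition of at least 75% with every replicate also reaching 75%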;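 also: 0% = median of neutral control wells and 100% = pilot-screen positive control compound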
# Mdm2 MdmX PPI = inhibitors of human Mdm2/MdmX interaction; O15151+Q00987; SaOS-2 split-luciferase Mdm2/MdmX complementation, luminescence; inhibition, % at 8 µM; actives 3% (n = 330,000); AID 485346;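 active = inhibition of at least 50% at 8 µM in the primary screen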
# Active calls of the source: *; ? = inconclusive; · = not tested or not shown; ! = not active in a repeat. Most compounds without a hit are left out; they make up all but 4% or so of the library.
SMILES,Beta cell apopt,CSC inhib,PAX8 inh HTS,Gli-Sufu antag,Shn3 inh set2,Mdm2 MdmX PPI
COc1ccc(S(=O)(=O)Nc2ccc3c(c2)C(=O)N([C@H](C)CO)C[C@H](C)[C@H](CN(C)S(=O)(=O)c2ccc(F)cc2)OCCCC[C@H](C)O3)cc1,·,·,77*,·,·,·
CCCOc1ccc2c3c(c(=O)oc2c1OCCC)CCCC3,100*,·,·,4,4,-1
O=C(C[C@@H]1C[C@H]2c3cc(NC(=O)c4ccc5c(c4)OCO5)ccc3O[C@H]2[C@H](CO)O1)NCCc1ccccc1,·,·,-20,·,·,·
CC(C)=CCc1c(-c2ccc(O)cc2O)oc2cc3c(c(O)c2c1=O)C=CC(C)(C)O3,8,-8,·,6,·,15
O=C(Nc1cccc(S(=O)(=O)N2CCCCC2)c1)c1ccc([N+](=O)[O-])o1,-11,78*,76*,-11,69,30
C=C[C@@H]1c2ccccc2N(S(=O)(=O)c2ccc(C)cc2)[C@H](c2ccc(OC(C)=O)cc2)C1(C#N)C#N,2,?,28,0,7,46
Cc1ccc(S(=O)(=O)Nc2ccc3c(c2)C(=O)N([C@H](C)CO)C[C@H](C)[C@H](CN(C)S(=O)(=O)c2ccc(Cl)cc2)OCCCC[C@H](C)O3)cc1,·,·,66*,·,·,·
C[C@@H]1CN([C@@H](C)CO)C(=O)Cc2cc(NC(=O)C3CC3)ccc2O[C@H]1CN(C)Cc1ccc(-c2ccccc2)cc1,·,·,91*,·,·,·
O=C(c1cccc(F)c1)N1C[C@@H]2[C@H](c3ccccc31)[C@@H](CO)N2C(=O)C1CC1,·,·,7,·,·,·
Nc1ccc(N(c2ccccc2)c2ccc(N)cc2)cc1,·,90*,45,20,17,8
CCC(=O)N1C[C@@H](O)COC[C@@H]2O[C@H](CC(=O)NC)CC[C@H]21,·,·,-8,·,·,·
CCC(=O)Nc1ccc2c(c1)C(=O)N(C)[C@@H]1CC[C@H](CC(=O)NCc3ccc(OC)cc3)O[C@@H]1CO2,·,·,-2,·,·,·
Cc1ccc2nc(-c3cccc(-c4cccc(Cl)c4)c3)c(NCc3ccccc3)n2c1,94*,?,-20,9,74,20
CO[C@@H]1CN(C)C(=O)c2ccc(NS(=O)(=O)c3cn(C)cn3)cc2OC[C@@H](C)N(CC2CC2)C[C@@H]1C,·,·,-12,·,·,·
C[C@H](CO)N1C[C@H](C)[C@@H](CN(C)Cc2ccccc2)OCCCC[C@H](C)Oc2ccc(NC(=O)Nc3ccc(C(F)(F)F)cc3)cc2C1=O,·,·,95*,·,·,·
C[C@H](CO)N1C[C@H](C)[C@@H](CN(C)C(=O)Nc2ccnc(N3CCOCC3)c2)OCc2cnnn2CCCC1=O,·,·,91*!,·,-5,·
Cn1c(CC(=O)Nc2ccc(F)cc2)c(Sc2ccccc2)c2ccccc21,-10,8,-5,-3,4,9
NC(=O)NC(=O)COC(=O)c1ccc(Cl)c(S(=O)(=O)N(Cc2ccccc2)c2ccc(Cl)cc2)c1,-13,86*,-5,-4,3,-7
C[C@H]1CCCCO[C@@H](CN(C)Cc2ccc(Cl)c(Cl)c2)[C@@H](C)CN([C@@H](C)CO)C(=O)c2cc(NC(=O)Nc3ccc(C(F)(F)F)cc3)ccc2O1,·,·,83*,·,·,·
CN1CCN(C(=O)C[C@@H]2C[C@@H]3c4cc(NC(=O)Nc5ccc(C(F)(F)F)cc5)ccc4O[C@@H]3[C@@H](CO)O2)CC1,·,·,18,·,·,·
O=C(N/N=C/c1cc(Br)ccc1OC(=O)c1ccc(Br)cc1)c1ccncc1,92*,·,27,21,?,43
O=C(Cc1ccccc1)N1CC[C@@H]2[C@H]1c1cc(-c3ccccc3)ccc1N[C@@H]2CO,·,·,62*,·,·,·
C=CCN=c1scc(-c2ccco2)n1/N=C/c1ccc(O)c(O)c1O,5,16,11,-4,91*,10
O=C(C[C@H]1CC[C@@H]2[C@H](COC[C@H](O)CN2Cc2ccccc2F)O1)N[C@H]1CCN(Cc2ccccc2)C1,·,·,10,·,·,·
COc1ccc(C#Cc2ccc([C@H]3[C@H]4CN(C(=O)Nc5cccc(F)c5)CCCCN4[C@H]3CO)cc2)cc1,·,·,-13,·,·,·
CC(=O)N1c2ccc(S(=O)(=O)N3CCC(C(=O)N4CCN(c5cc(Cl)ccc5C)CC4)CC3)cc2CC1C (stereo not given),62,-2,24,43,89*,44
N#C[C@@H]1[C@H](c2ccc(C#CC3CCCC3)cc2)[C@H](CO)N1C(=O)Nc1ccc(F)cc1,·,·,85*,·,·,·
CCOC(=O)Cn1nnnc1CN(Cc1cccs1)Cc1cc2cc(C)ccc2[nH]c1=O,-2,·,·,2,5,5
